# Reference: PubChem BioAssay AID1851 (National Center for Advancing Translational Sciences (NCATS), 2009)
# Out of some 16,000 compounds screened, about 5,100 (32%) were called active. About 25% were inconclusive and are not listed. This is one part of the list. A number with no mark means an inactive call. The call rests on the fitted dose curve; in most records, active means well fitted curve in the direction sought with a large enough effect; inconclusive means small, poorly fitted or top-dose-only effect, or effect the other way; inactive means no such curve, though single readings can be large or run the other way.
# Target: Cytochrome P450 3A4 (Homo sapiens) (UniProt P08684)
# Assay: Cytochrome panel assay with activity outcomes
# Conditions: recombinant CYP, pro-luciferin dealkylation, luminescence, p450-cyp3a4; series mostly up to 57.1 µM
# On the % scale 0 is the no-effect control and ±100 the full control effect.
# Sequence of Cytochrome P450 3A4 (Homo sapiens) (P08684 whole entry, looked up): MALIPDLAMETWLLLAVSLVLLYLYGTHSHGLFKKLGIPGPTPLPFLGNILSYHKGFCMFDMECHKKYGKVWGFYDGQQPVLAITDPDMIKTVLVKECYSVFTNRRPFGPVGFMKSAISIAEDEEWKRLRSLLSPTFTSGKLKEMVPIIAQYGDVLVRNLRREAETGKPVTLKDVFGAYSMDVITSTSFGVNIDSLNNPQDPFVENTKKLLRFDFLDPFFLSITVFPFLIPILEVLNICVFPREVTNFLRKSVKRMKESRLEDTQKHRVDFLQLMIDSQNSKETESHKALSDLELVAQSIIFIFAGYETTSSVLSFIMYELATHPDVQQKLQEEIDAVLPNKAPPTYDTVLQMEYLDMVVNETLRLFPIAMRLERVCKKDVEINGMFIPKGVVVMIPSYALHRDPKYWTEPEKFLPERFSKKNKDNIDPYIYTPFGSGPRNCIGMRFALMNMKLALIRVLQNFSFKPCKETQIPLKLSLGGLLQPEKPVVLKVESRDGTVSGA
Structure (SMILES),AC50,"activity, negative = inhibition"
COC(=O)CCSc1cc([N+](=O)[O-])cc2c1c(C1OCCS1)nn2-c1ccccc1 (stereo not drawn),14.1 µM (active),
COc1ccc(CC(=O)Nc2cccc(-c3nnc(-c4ccco4)o3)c2)cc1,2 µM (active),
COc1ccccc1CN1CC2(CCN(S(=O)(=O)c3ccccc3)CC2)C1,20 µM (active),
CCOC(=O)c1cc2c(C(F)(F)F)cc(-c3ccccc3)nc2o1,,-1.96% [at 2.29 µM]
CCc1ccc(CN(C(=O)c2cc3ccccc3oc2=O)C2CCS(=O)(=O)C2)cc1 (stereo not drawn),14.1 µM (active),
FC(F)(F)c1ccccc1-c1nc(NC2CCNCC2)c2ccccc2n1,inactive,
Cc1ccc2cc(CCNC(=O)c3ccc(Br)o3)c(=O)[nH]c2c1,14.1 µM (active),
O=[N+]([O-])c1ccc(C=Nc2ccc(Cl)cc2Cl)s1,inactive,
Cn1c(=O)c2[nH]c(CSCc3ccccc3)nc2n(C)c1=O,,-25% [at 11.4 µM]
COc1ccc(-c2cc(C(F)(F)F)nc(N3CCN(C)CC3)n2)cc1OC,inactive,
COC(=O)[C@@]1(Cc2ccccc2)[C@H]2c3cc(C(=O)N4CCCC4)n(Cc4c(CO)[nH]cc(C)c4=O)c3C[C@H]2CN1C(=O)c1ccccc1,2.51 µM (active),
O=c1[nH]ncn2cccc12,inactive,
Cn1cc(C(=O)N/N=C/C(Br)=C\c2ccccc2)ccc1=O,inactive,
COc1ccc(-c2nc3cnc(N4CCN(C)CC4)nc3n(C3CC3)c2=O)cc1,inactive,
CCCCSC(=S)N(C)C1CCS(=O)(=O)C1 (stereo not drawn),inactive,
CN(C)c1ncc2nc(-c3ccc(Cl)cc3)c(=O)n(Cc3cccs3)c2n1,inactive,
Nc1nc(NCc2ccccc2)nc(Nc2cccc(F)c2)c1[N+](=O)[O-],inactive,
COc1ccc(Cl)cc1N=Nc1ncc[nH]1,10 µM (active),
COc1cc(/C=C(\C#N)C(N)=O)cc(CSc2nc3ccccc3s2)c1O,3.98 µM (active),
COc1ccc(F)cc1S(=O)(=O)NC(Cc1ccccc1)C(N)=O (stereo not drawn),15.8 µM (active),
CCOC(=O)c1ccccc1NC(=O)/C(C)=C/C(=O)O,inactive,

Structure (SMILES),AC50,"activity, negative = inhibition"
NC1CCN(c2cccc(Cl)n2)CC1,inactive,
CC(C(=O)NC1CCCC1)N(C(=O)c1snc(C(N)=O)c1N)c1ccc2c(c1)OCCO2 (stereo not drawn),3.55 µM (active),
COc1ccccc1NC(=O)CN1CCC(C(=O)c2ccc(F)cc2)CC1,,-1.8% [at 2.29 µM]
Cc1ccc(-c2csc(N/N=C/c3ccco3)n2)cc1,,-6.49% [at 2.29 µM]
C/C(=N\N1CCN(C2c3ccccc3-c3ccccc32)CC1)c1cccnc1,2.82 µM (active),
COc1ccc(Cl)cc1NC(=O)CN1C(=O)CSC1=O,7.94 µM (active),
Clc1ccc(-c2nnc(-c3ccco3)o2)cc1,,1.16% [at 11.4 µM]
COc1ccc(C(=O)N2CCC3(CCCN(C(=O)Nc4cccc(F)c4)C3)CC2)cc1,12.6 µM (active),
COc1ccc(C(=O)N2CCCCC2)cc1S(=O)(=O)Nc1ccccc1,12.6 µM (active),
COc1ccc(/C=N/n2c(-c3cccs3)n[nH]c2=S)cc1,8.91 µM (active),
COc1ccc(/C=N/NC(=O)c2ccccc2)cc1CN1CCN(c2ccc(F)cc2)CC1,inactive,
COCCNC(=O)c1ccc2c(c1)ncn2-c1ccc(F)c(F)c1,inactive,
COCCNC(=O)[C@H](C)[C@H]1C[C@]1(C)[C@H](NC(=O)OCc1ccccc1)c1ccccc1,3.16 µM (active),
CCc1c(C(C)O)oc2ccc3c(C)cc(=O)oc3c12 (stereo not drawn),,7.59% [at 2.29 µM]
COc1ccc(-c2cc(-c3cc(F)ccc3O)[nH]n2)cc1OC,20 µM (active),
O=C(c1ccccc1)c1ccc2n1CC[C@H]2C(=O)O,inactive,
O=C(Nc1nnc(C2CC2)s1)c1ccc(S(=O)(=O)c2ccccc2)cc1,inactive,
O=C(c1ccncc1)N1CCC2(CC1)CCN(c1ccccc1)CC2,inactive,
CCC1(C)Cc2c(sc3nnn(CC(=O)Nc4cccc5ccccc45)c(=O)c23)CO1 (stereo not drawn),10 µM (active),
Cc1cnc(CNc2ncnc3ccc(-c4ccccc4C(F)(F)F)cc23)cn1,2 µM (active),
COc1ccc(Cn2c(SCc3ccccc3C)nc3cc(OC)c(OC)cc3c2=N)cc1,8.91 µM (active),

Structure (SMILES),AC50,"activity, negative = inhibition"
CCCC(c1cc(C(C)(C)C)c(O)cc1C)c1cc(C(C)(C)C)c(O)cc1C,,5.69% [at 11.4 µM]
CC(=O)OC[C@@H]1O[C@@H](O/N=C2/C[C@@H](O)[C@@H](O)[C@@H]3[C@@H]4C(=O)N([C@@H](C)c5ccccc5)C(=O)[C@H]4CC[C@@H]23)[C@H](OC(C)=O)[C@H](OC(C)=O)[C@@H]1OC(C)=O,,-21% [at 11.4 µM]
Cc1cccc(CNc2ncncc2-c2ccccc2Cl)c1,0.2 µM (active),
CCN(CC)c1ccc(C(=O)OCc2cc(=O)oc3cc(O)ccc23)cc1,6.31 µM (active),
COc1ccccc1CNCC(O)(c1ccc(Cl)cc1)c1ccc(Cl)cc1,3.55 µM (active),
Fc1ccc(Nc2ncnc3ccc(-c4ccoc4)cc23)cc1,15.8 µM (active),
COc1ccc(C2CC(=O)c3cnc(Nc4cc(C)cc(C)c4)nc3C2)cc1 (stereo not drawn),4.47 µM (active),
O=c1oc(-c2cccs2)nc2ccc(Br)cc12,inactive,
CCOc1nnc(C)c2c(C)n(-c3ccc(Cl)cc3)nc12,inactive,
CC1CCCC(NC(=O)c2n[nH]c(=O)c3ccccc23)C1C (stereo not drawn),12.6 µM (active),
COC(=O)[C@H](C)NC(=O)[C@@H](C)CO,,-19.6% [at 11.4 µM]
C=CC1=C[C@@H](O)C2OC2C12OCCCO2 (stereo partly drawn),,-4.04% [at 11.4 µM]
CC(=O)NCCc1ccc(O)c(O)c1,inactive,
CN(C)c1ncc2nc(-c3ccc(F)cc3)c(=O)n(CCc3ccccc3)c2n1,inactive,
CCOC(=O)c1c(C)c(C(=O)N2CCN(C(=O)c3ccco3)CC2)c(C)n1C,inactive,
COCC(=O)N1CCC2(CC1)CCN(C(=O)Nc1cccc(F)c1)CC2,inactive,
COc1cc(/C=N/Nc2snc(SC)c2C#N)cc(OC)c1OC,7.94 µM (active),
CC(=O)N1CCC2(CCN(Cc3nccs3)CC2)CC1,inactive,
COc1ccc(OC)c(NC(=O)c2cc3n(n2)C(C(F)(F)F)CC(c2ccc4c(c2)OCO4)N3)c1 (stereo not drawn),3.98 µM (active),
S=c1c2[nH]cnc2ncn1CCSc1ncnc2nc[nH]c12,,-9.42% [at 11.4 µM]
O=C(CCCCCn1c(=S)[nH]c2cc3c(cc2c1=O)OCO3)N1CCN(C2CCCCC2)CC1,1.12 µM (active),
